# The list is not random: actives were taken first. Their share in the collection is about 7.5%.
# FLuc counter: counter-screen for miR-21 project: firefly luciferase inhibitors or activators; P08659; purified FLuc, Km substrates, luminescence inhibition; Potency, µM (highest dose often 57.5 µM), most hits filed as inhibitors; actives 6.9% (n = 360,000); further: nearly all actives have a fitted effect of over 55% in size
# Target sequence (P08659 whole entry, looked up): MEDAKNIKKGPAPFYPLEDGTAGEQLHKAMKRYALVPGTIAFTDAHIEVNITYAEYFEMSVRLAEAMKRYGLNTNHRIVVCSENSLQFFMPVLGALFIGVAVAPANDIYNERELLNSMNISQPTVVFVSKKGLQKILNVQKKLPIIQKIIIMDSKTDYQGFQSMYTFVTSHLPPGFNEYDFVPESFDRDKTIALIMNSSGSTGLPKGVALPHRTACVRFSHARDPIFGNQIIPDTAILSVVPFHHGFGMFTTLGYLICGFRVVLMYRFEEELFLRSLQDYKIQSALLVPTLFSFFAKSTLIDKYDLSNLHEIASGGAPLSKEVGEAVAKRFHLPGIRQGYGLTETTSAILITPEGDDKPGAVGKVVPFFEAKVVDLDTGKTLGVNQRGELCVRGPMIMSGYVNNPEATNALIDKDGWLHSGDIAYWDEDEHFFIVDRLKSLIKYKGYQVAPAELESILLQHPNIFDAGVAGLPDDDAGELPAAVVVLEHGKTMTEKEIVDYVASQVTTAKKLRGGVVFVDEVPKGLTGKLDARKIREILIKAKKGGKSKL
#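 Purified P. pyralis luciferase (10nM final) with 10uM D-luciferin and 10uM ATP (Km levels) in 50mM Tris acetate pH 7.5, 10mM Mg acetate, 0.01% Tween-20, 0.05% BSA; qHTS 6-point titration, ~60 µM downward; luminescence read.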
# SMN2 splice enh: SMN2 splice variant enhancement; AID 1458; Potency, µM (doses to about 46.1 µM), hits mostly activators; actives 2.8% (n = 210,000); HEK293 SMN2-luciferase splicing reporter, luminescence, 30-36 h; further: nearly all actives have a fitted effect of over 55% in size
#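 HEK293 cells carry an SMN2 minigene-luciferase reporter in which exon 7 inclusion puts luciferase in frame. Cells were seeded at 2000 cells/well, attached for 10-12 hours, then exposed to compounds for 30-36 hours at 37C before ONE-Glo luminescence.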
# ELG1 genotox: genotoxicity induction in ELG1-luciferase HEK293T cells; actives 1.3% (n = 330,000); Potency, µM (doses to about 46 µM), most hits filed as activators; HEK293T ELG1-luciferase reporter, luminescence, 16 h; further: nearly all actives have a fitted effect of over 60% in size
#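 Screening used a luciferase reporter fused to human ELG1 in HEK293T cells. Luminescence was read on a CCD plate imager after 16 hr exposure and 30 min ONE-Glo incubation.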
# Rab9 prom act: activators of Rab9 promoter; AID 485297; Potency, µM (doses to about 9.22 µM), most hits filed as activators; actives 2.8% (n = 320,000); Huh7 Rab9 promoter-luciferase reporter, luminescence, 24 h; further: nearly all actives have a fitted effect of over 60% in size
#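 Cells were plated at 1500 per well in reduced-serum medium with 10% FBS and left 2 h. Compound in DMSO was then added for 24 h at 37 °C. Reporter signal was read by luminescence after 10 min with luciferase detection reagent.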
# Luc counter: Kinase-Glo luciferase inhibition (counter-screen). AID 1379. Potency, µM (titrated, usually from 38.3 µM), actives largely listed as inhibitors. Kinase-Glo luciferase, ATP luminescence, 8 min. actives 0.28% (n = 200,000). Q27757; further: nearly all actives have a fitted effect of over 60% in size
#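 Kinase-Glo luciferase light output from ATP and luciferin was measured with 10 uM ATP, within the enzyme's linear range. Buffer: 50 mM imidazole pH 7.2, 50 mM KCl, 7 mM MgCl2, 0.01% Tween 20, 0.05% BSA; luminescence read after 8 min at ambient temperature.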
# NPC1 promoter act: NPC1 promoter activation; Huh7 NPC1 promoter luciferase reporter, 24 h; actives 2.4% (n = 320,000); Potency, µM (top dose mostly 9.22 µM), most hits filed as activators; AID 485313; further: nearly all actives have a fitted effect of over 60% in size
#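 Luminescence from an NPC1 promoter-driven luciferase reporter in stably transfected Huh7 cells was measured after 24 h compound treatment at 37 °C, followed by 10 min ambient incubation with luciferase detection reagent.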
# A number is an active result; – = inactive; ? = inconclusive; · = not tested or not shown; ! = not active in a repeat; [ ] = another dose, or the depositor's remark. The call rests on the fitted dose curve; in most records, active means well fitted curve in the direction sought with a large enough effect; inconclusive means small, poorly fitted or top-dose-only effect, or another doubt; inactive means no such curve, though single readings can be large; an effect the other way counts as inactive or inconclusive.
SMILES,FLuc counter,SMN2 splice enh,ELG1 genotox,Rab9 prom act,Luc counter,NPC1 promoter act
O=c1c2ccccc2nnn1CSc1ccccc1,1.9µM,7.9µM,?,0.56µM,–,1µM
CCOc1ccc(S(=O)(=O)N2Cc3ccccc3CC2C(=O)Nc2ccc(NC(C)=O)cc2)cc1 (stereo not given),–,–,·,·,·,·
N#C/C(=C\c1ccc(O)c(O)c1)C(=O)Nc1ccccc1,?,22µM,?,–,–,–
Nc1nc(CCl)nc(Nc2ccc3ccccc3c2)n1,3µM,·,–,–,·,–
CCOc1ccc(OC(=O)c2sc3ncn(Cc4cccc(F)c4)c(=O)c3c2C)cc1,–,·,·,·,·,·
O=C(COc1ccc(Cl)cc1)Nc1ncccn1,19µM,–,21µM,–,–,–
CCOc1c2ccoc2nc2c(OC)c(OC)ccc12,21.3µM,·,?,–,·,–
Cc1ccc(-c2nn(-c3ccccc3)cc2C(=O)NCC2CCCO2)cc1 (stereo not given),13µM,·,–,–,·,–
CCN(CC)S(=O)(=O)c1cc(C(=O)Nc2ccccc2[N+](=O)[O-])ccc1Cl,9.5µM,–[1.84 µM],?,?,–,?
CC(C)(C)c1ccc(OCC2CO2)cc1 (stereo not given),·,–,·,·,·,·
Cc1noc(Cn2c(=O)c3cc4c(cc3n(CC(=O)Nc3ccccc3F)c2=O)OCO4)n1,–,·,·,·,·,·
Cc1cc(C)cc(NC(=O)CCc2c(C)nn(-c3ccc(N4CCOCC4)nn3)c2C)c1,15.1µM,·,–[9.26 µM],–,·,–
Cc1cccc(/C=C(\C#N)c2nc3ccccc3c(=O)[nH]2)c1,–,–,·,·,·,·
CCS(=O)(=O)c1ccc(O)c(NC(=O)/C=C/c2ccc(Cl)cc2)c1,?,·,–,–,·,–
Cc1ccc(C2CC(=O)Nc3cc4c(cc32)OCCO4)cc1Br (stereo not given),–,–,·,·,·,·
O=C(/C=C/c1ccc2c(c1)OCO2)c1ccc[nH]1,2.1µM,16µM,?,?,–,3.2µM
COCCc1nn2c(=O)cc(COC(=O)C(c3ccccc3)c3ccccc3)nc2s1,–,·,·,·,·,·
O=C(CCSCc1cnn(-c2ccccc2)c1-n1cccc1)NCc1ccccc1Cl,–,·,·,·,·,·
Cc1ccc(Nc2ccc(NCc3ccccc3)nn2)cc1C,17µM,?,?,–,–,–
Cc1cc2nc(-c3cccc(NC(=O)CSc4ccc(Cl)cc4)c3)oc2cc1C,1.9µM,–,·,·,·,·
CCn1c(-c2cc(-c3ccc(C)cc3)nc3ccccc23)n[nH]c1=S,6.7µM,–,–,–,–,–
COCC(C)n1c(C)cc(C(=O)CSc2nnc(N)s2)c1C (stereo not given),8.49µM,?,8.2µM,3.98µM,–,?
CCOC(=O)N1CCc2c(sc(NCc3ccc(N(CC)CC)cc3)c2C(=O)Nc2cc(OC)ccc2OC)C1,–,·,·,·,·,·
CCOC(=O)c1cnn(-c2cc(C)nc3c(-c4ccccc4)c(C)nn23)c1N,–,–,–,–,–,–
CCOC(=O)C1CCN(c2ncnc3c2cnn3-c2ccc(Cl)cc2)CC1,?,–,–,–,–,–
SMILES,FLuc counter,SMN2 splice enh,ELG1 genotox,Rab9 prom act,Luc counter,NPC1 promoter act
O=C(Nc1ccc(Cl)cc1Cl)c1ccc2ncsc2c1,2.69µM,·,?,2.24µM,·,2.24µM
COc1ccc(OCCOc2ccccc2[N+](=O)[O-])cc1,17µM,?,?,?,–,?
CCCN1C(=O)c2cc(C(=O)NC3CCCCCC3)ccc2C1O (stereo not given),13µM,10µM,9.2µM,2.2µM,–,2µM
Cc1cc(/C=C2\SC(=S)NC2=O)c(C)[nH]1,10.7µM,–,?,–,–,–
COc1cc(/C=C/c2nc3ccccc3c(=O)[nH]2)cc(Cl)c1O,–,·,–,–,·,–
CN(C)c1nc(NCc2ccccc2)nc(N/N=C/c2ccccc2F)n1,–,–,–,–,–,–
COc1cccc(Oc2ccc(C(F)(F)F)cc2N)c1,24µM,–[1.84 µM],?,–,–,–
CCCc1nnc(NC(=O)c2cc(=O)c3cc(C)c(C)cc3o2)s1,12µM,–,·,·,·,·
CCOc1ccc(-n2ccnc2SCC(=O)Nc2ccc3c(c2)OCO3)cc1,–,·,·,·,·,·
COc1n[nH]c(C(=O)NCc2ccccc2)c1[N+](=O)[O-],?,–,–,–,–,–
O=c1c2ccccc2cnn1-c1ccc(Cl)nn1,–,–,–,–,–,–
CC(C)(C)n1ncc2c(=O)n(Cc3ccccc3)cnc21,–,·,·,·,·,·
O=C(NN/C(=N/S(=O)(=O)c1ccc(Cl)cc1)c1ccccc1)c1ccc(O)cc1,15µM,–,?,–,–,–
CCc1ccc(C(=O)Nc2cc3c(cc2Cl)OCCCO3)cc1,6µM,25µM,?,1.6µM,–,1.8µM
O=C(N/N=C/c1c(F)c(F)c(F)c(F)c1F)c1cc(-c2ccccc2)nc2ccccc12,–,·,–,–,·,–
COc1cccc(OCCSc2nnc3sc4ccccc4n23)c1,19µM,?,?,–,–,–
CNC(=S)N/N=C/c1ccc(N(C)C)cc1,?,·,?,2.82µM,·,3.55µM
C/C(=N/OCc1ccc(Br)cc1)c1ccccn1,3.01µM,14.1µM,4.61µM,2.51µM,–,3.98µM
COc1ccc(NC(=O)Cn2c(=O)n(-c3ccccc3)c(=O)c3c4c(sc32)CCCC4)cc1,–,–,·,·,·,·
NC(=O)Cc1ccc(Nc2nnc(-c3ccccc3)c3ccccc23)cc1,21.3µM,–,–,–,–,–
CCOc1cc(-c2nnc(SCC(=O)NCCCOC)nc2-c2ccc(OC)c(OCC)c2)ccc1OC,–,·,·,·,·,·
Cc1ccc(-c2cc3ncc(C(=O)c4cc([N+](=O)[O-])ccc4O)cn3n2)cc1,9.5µM,–,·,·,·,·
N#CC1=C(N)Oc2n[nH]c(-c3ccccc3)c2C1c1cccnc1 (stereo not given),–,3.55µM,–,–,–,–
CC(C)OC(=O)c1ccc(NC(=O)C2C3CC4OC(=O)C2C4C3)cc1 (stereo not given),21.3µM,11.2µM,–,2.82µM,–,?
Cc1nn2c(C)c(C(=O)NCC(C)c3ccccc3)cnc2c1-c1ccccc1 (stereo not given),–,·,·,·,·,·
SMILES,FLuc counter,SMN2 splice enh,ELG1 genotox,Rab9 prom act,Luc counter,NPC1 promoter act
COC(=O)c1ccccc1S(=O)(=O)NNC(=O)c1nn(C)c(=O)c2ccccc12,·,·,–,·,·,·
COc1ccc(OC)c(N=C(C)C2=C(O)COC2=O)c1,–,11.2µM,–,–,–,–
CN(C)c1ccc(NC(=O)CSc2nc(N)c(C(=O)Nc3ccc(N(C)C)cc3)s2)cc1,4.78µM,–,–,–,–,?
Clc1ccc(/C=C/c2ncc[nH]2)c(Cl)c1,2.4µM,·,?,2.8µM,·,2.8µM
CCOC(=O)C1CCN(c2ncnc3c2cnn3-c2ccccc2)CC1,?,–,?,–,–,–
CCOC(=O)c1ccc(NC(=O)CCCc2nc(-c3ccccc3Cl)no2)cc1,–,–,·,·,·,·

# Screens: PubChem, National Center for Advancing Translational Sciences (NCATS)
